# An excerpt weighted towards active compounds, which were near 10% of everything screened.
# BAZ2B inh = inhibitors of human BAZ2B bromodomain; Q9UIF8; AlphaScreen BAZ2B-H3K14Ac peptide displacement; Potency, µM (series often up to 114 µM), without a hit: at the highest dose activity change, negative = inhibition, usual class: inhibitors; hit rate 4.4% among 360,000; AID 504333; note: potency is the fitted concentration of half-maximal effect; % is set by controls: 0 for no effect and ±100 for the full control effect; nearly all actives have a fitted effect of over 60% in size
#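 Compounds, titrated to a top concentration of 110 uM, were incubated 30 min at room temperature with preformed BAZ2B/acetyl-K14 H3 peptide complex (50 nM each). Proximity signal was measured by AlphaScreen after 20 min with beads.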
# Six1-Eya2 blk = blocks human Six1 binding to Eya2 | Q15475+O00167 | AlphaScreen GST-Six1/His-Eya2 binding, biochemical; active compounds read low | activity change, % (test concentration not listed) | hit rate 0.56% among 360,000; in the data active = activity change below about -65%; inconclusive = mostly about -30% to -63%; note: % is set by controls: 0 for no effect and ±100 for the full control effect
#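 GST-Six1 + His-Eya2 (5X stock: 250/500 nM); Tris pH 8.0, 300 mM NaCl, 0.05% BSA, 0.02% Tween 20; GSH donor/Ni acceptor beads; 1 h 37 °C dark; AlphaScreen readout.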
# CtBP-E1A blk = blocks the CtBP interaction with E1A; AlphaScreen GST-E1A/His-CtBP binding, 1536-well; active compounds read low; activity change, % (no concentration beside the values); hit rate 0.49% among 340,000; AID 651724; in the data active = activity change below about -65%; inconclusive = mostly about -30% to -63%; note: % is set by controls: 0 for no effect and ±100 for the full control effect
#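 In 5 uL wells, 23 nL compound meets equimolar GST-E1A and His-CtBP (5X stock 125 nM each) for 2 h, 37 °C. Beads (5X, 50 ug/mL) then 1 h, 37 °C, dark.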
# JMJD2A Tudor = blocks the human JMJD2A Tudor domain; AlphaScreen JMJD2A-Tudor / H3K4me3 peptide binding; hit rate 4.4% among 390,000; AID 504339; Potency, µM (doses to about 114 µM), without a hit: at the top dose activity change, negative = inhibition, most hits filed as inhibitors; note: potency is the fitted concentration of half-maximal effect; % is set by controls: 0 for no effect and ±100 for the full control effect; nearly all actives have a fitted effect of over 50% in size
# HP1b chromo inh = HP1-beta chromodomain-methylated histone interaction inhibition | P83916 | AID 540317 | hit rate 0.56% among 390,000 | AlphaScreen HP1-beta / biotin-H3K9me3 peptide binding | Potency, µM (highest dose often 114 µM), for the others: at the top dose activity change, negative = inhibition, hits mostly inhibitors; note: potency is the fitted concentration of half-maximal effect; nearly all actives have a fitted effect of over 70% in size
# Target sequence (P83916 whole entry, looked up): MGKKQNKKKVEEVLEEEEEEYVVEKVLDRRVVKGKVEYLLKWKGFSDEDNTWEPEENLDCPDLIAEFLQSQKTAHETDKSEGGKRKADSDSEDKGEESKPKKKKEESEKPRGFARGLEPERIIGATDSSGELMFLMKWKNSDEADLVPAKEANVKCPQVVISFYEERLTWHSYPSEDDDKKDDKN
#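 AlphaScreen: HP1-beta (50 nM) preformed 30 min with biotin-H3(1-18)K9me3 peptide (50 nM) in PBS pH 7.4, 0.01% Tween-20. Compound added for 30 min at RT, then streptavidin donor/nickel chelate acceptor beads (10 ug/mL) for 30 min.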
# G9a inh = blocks human histone lysine methyltransferase G9a; G9a H3K9 monomethylation, AlphaScreen, 2 h; hit rate 8.8% among 350,000; Potency, µM (highest dose often 102 µM), without a hit: top-dose activity, negative = inhibition, usual class: inhibitors; Q96KQ7; AID 504332; note: potency is the fitted concentration of half-maximal effect; % is set by controls: 0 for no effect and ±100 for the full control effect; nearly all actives have a fitted effect of over 75% in size
# Target sequence (Q96KQ7 913-1193 limits assumed): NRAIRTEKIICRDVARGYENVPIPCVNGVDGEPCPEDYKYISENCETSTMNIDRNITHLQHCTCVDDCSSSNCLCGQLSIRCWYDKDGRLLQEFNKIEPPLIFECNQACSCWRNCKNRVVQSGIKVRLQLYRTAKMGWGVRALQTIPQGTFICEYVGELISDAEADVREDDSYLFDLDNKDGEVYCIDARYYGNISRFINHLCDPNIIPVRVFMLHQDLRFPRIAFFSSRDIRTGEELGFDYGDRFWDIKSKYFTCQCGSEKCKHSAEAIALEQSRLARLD
#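 Step 1: enzyme (final 20 nM) with compound, 15 min RT. Step 2: substrate peptide 500 nM and SAM 20 uM, 2 h RT. Step 3: anti-H3K9me1 antibody and AlphaScreen beads, 10 min, then plate read.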
# Numbers without * were called inactive; ? = inconclusive; · = not tested or not shown; [ ] = remark or other dose. Unless noted, calls come from the whole dose curve; as a rule, active = well fitted inhibition curve with a large enough effect; inconclusive = small, poorly fitted or top-dose-only effect; inactive = no such curve, though single readings can be large or run the other way.
SMILES,BAZ2B inh,Six1-Eya2 blk,CtBP-E1A blk,JMJD2A Tudor,HP1b chromo inh,G9a inh
COc1ccc(C(=O)CC(=O)C(=O)Nc2cccc(C(C)=O)c2)cc1,-24%,-7,6,-19%,69%,-15%
CS(=O)(=O)c1ccc(C(=O)Nc2cc(S(C)(=O)=O)ccc2Cl)cc1,0%,3,14,-12%,11%,45µM*
COc1ccc(-c2c(=O)n(OCc3ccccn3)c3ccccc3[n+]2[O-])cc1OC,-4%,-1,-1,-30%,-7%,?
CCC1(C)CC(=O)N(c2ccc(F)c(Cl)c2)C(=O)C1,-7%,3,8,13%,37%,-8%
O=C(OCCOc1ccccc1)c1cc(S(=O)(=O)N2CCOCC2)c(Cl)cc1Cl,·,4,-3,·,·,·
Nc1ccccc1C#CCCCCO,-4%,1,-4,-17%,27%,-6%
O=C(O)c1cccc2c1C(=O)c1cc([N+](=O)[O-])cc([N+](=O)[O-])c1-2,·,-29,-4,·,·,·
CC1CCCCN1C(=O)COc1ccccc1F (stereo not given),8%,8,6,56µM*,-5%,10%
Oc1ccc(Br)cc1/C=N/N1CCCCC1,-5%,-16,-2,-27%,-6%,11µM*
Cc1ccc(C(=O)CN(CCC(=O)O)S(=O)(=O)c2ccc([N+](=O)[O-])cc2)cc1,-6%,-1,1,1%,33%,12%[2.33 µM]
Oc1ccc(Cn2ccnc2)c2cccnc12,0.71µM*,-83*,-95*,2µM*,20%,?
N[C@H](C(=O)O)c1ccc(O)c(C(=O)O)c1,·,·,·,·,·,34%[59 µM]
COc1ccc(C2c3c(-c4ccccc4O)n[nH]c3C(=O)N2Cc2ccco2)cc1 (stereo not given),35µM*,-21,-7,?,-15%,-37%[59 µM]
O=C1CCN(N=Nc2cccc(Cl)c2)N1,?,·,·,·,·,0.79µM*
NC(=O)C(=O)NN=C1C2CC3CC(C2)CC1C3,-35%,8,0,?,1%,45µM*
CCCOc1ccc(C(=O)Nc2ccccc2[N+](=O)[O-])cc1,·,?,?,56µM*,?,·
COc1ccccc1C(=O)C1Nc2ccccc2-c2nnc(SC)nc2O1 (stereo not given),2%,-10,-16,-35%,-4%,7.1µM*
COC(=O)CSc1nc(-c2ccccc2)cc(-c2ccco2)c1C#N,71µM*,20,20,?,9%,8%[0.501 µM]
Cc1csc(NC(=O)CSc2ccc([N+](=O)[O-])cn2)n1,-31%,-5,3,-27%,31%,50µM*
CCN1CCc2nc3sc(C(=O)N4CCc5ccccc5C4)c(N)c3cc2C1,?,2,-11,79µM*,-19%,20µM*
CCN1C(=O)NC(c2ccccc2)C1=O (stereo not given),10%,5,8,-21%,26%,-46%[59 µM]
Cc1ccc(-c2nc3sc(CCNC(=O)c4ccc(Br)o4)c(C)n3n2)cc1,?,·,·,-21%,-20%,-30%[59 µM]
Cc1cc(OCC(=O)Nc2cc(-c3nc4ncccc4o3)ccc2C)ccc1Cl,-14%,·,·,-30%,-5%,-10%[59 µM]
Cc1ccc(S(=O)(=O)N2[C@@H](c3ccc(Cl)cc3)C(C(=O)O)=C[C@H]2C(C)(C)C)cc1,·,-3,1,14%,55%,·
O=C(OC(c1ccccc1)c1nccc2ccccc12)c1ccccc1 (stereo not given),·,-8,-2,6%,44%,·
SMILES,BAZ2B inh,Six1-Eya2 blk,CtBP-E1A blk,JMJD2A Tudor,HP1b chromo inh,G9a inh
COc1ccc(-n2c(C)cc(/C=C/c3nc(O)c([N+](=O)[O-])c(=O)[nH]3)c2C)cc1,50µM*,-7,·,-3%[11.4 µM],?,28µM*
CCOC(=O)c1ccc(NC(=S)N2CCCC(C(=O)OCC)C2)cc1 (stereo not given),-13%,0,2,-12%,22%,6%
N#Cc1ccc(CN2CC3(CCN(C(=O)c4cnccn4)CC3)C2)cc1,·,·,·,·,·,-2%[12.7 µM]
c1ccc2sc(N3CCN(Cc4ccc5c(c4)OCO5)CC3)nc2c1,·,·,·,·,·,5%[59 µM]
COc1ccc(N2CCN(CC(=O)Nc3ccccc3SC)CC2)cc1,50µM*,-22,-23,?,?,-50%[12.7 µM]
O=C(Nc1nccs1)c1ccc(-c2cccc([N+](=O)[O-])c2)o1,-29%,-23,12,56µM*,?,-5%[59 µM]
CCOC(=O)c1cnc(-n2nc(C)cc2C)nc1N1CCOCC1,14%,-10,-22,-5%,17%,79µM*
Cc1ccc(CNC(=O)c2ccc(CS(=O)(=O)c3ccccc3)o2)cc1,-3%,-10,·,-18%,24%[57 µM],19%
Cc1ccc(S(=O)(=O)n2nc(-c3ccco3)nc2NCc2ccccc2Cl)cc1,-20%,·,·,-26%,-7%,?
COc1ccc(Cn2cc(S(=O)(=O)c3ccc(Cl)cc3)c(=O)c3cc4c(cc32)OCO4)cc1,-6%,·,·,-17%,21%,-10%[59 µM]
CN1/C(=C/C2CC(=O)N(c3cccc4ccccc34)C2=O)C(C)(C)c2ccccc21 (stereo not given),?,-4,0,-25%,15%,?
Cc1ccc2cccc(OCC(=O)Nc3cccc(S(=O)(=O)N4CCCC4)c3)c2n1,2%,?,?,-17%,5%,-11%[59 µM]
COC(=O)c1scc(C)c1N/N=C(\C)c1ccc(F)cc1F,27%,30,39,50%,100%,8%
O=C(CN1C(=O)/C(=C/c2ccccc2Cl)SC1=S)NC1C=CS(=O)(=O)C1 (stereo not given),-32%,0,-12,-12%,26%,-1%
Cc1cccnc1Nc1nc(-c2ccccc2)cs1,-21%,-5,0,-15%,8%,40µM*
COc1ccc(CCN(C)C(=O)C2CCN(Cc3cccc(OC)c3OC)CC2)cc1OC,?,6,-8,3.2µM*,-16%,·
CCc1cccc(C)c1NC(=O)CN1C(=O)c2cccc3cccc1c23,11%[57.1 µM],·,·,2%,48%,-6%[59 µM]
Cc1[nH]c(-c2ccc(F)cc2)cc1C(=O)N1CCN(c2ccccc2)CC1,?,-15,-3,56µM*,-29%,50µM*
Cc1[nH]c(C)c(Cl)c(=O)c1Cl,·,·,·,·,·,-7%[2.33 µM]
Oc1cccc2cc3cccc(O)c3c(O)c12,40µM*,1,-23,?,-8%,?
COc1cc2c(cc1OC)CN(C(=O)c1ccc(Br)o1)CC2,-21%,-13,-7,-13%,16%,50µM*
O=C1CC(c2cccc(F)c2)c2c(c3ccccc3[nH]c2=O)O1 (stereo not given),7%,8,-15,-1%,22%,?
